Screens deposited in PubChem by National Center for Advancing Translational Sciences (NCATS).
Shiga inhibitor = inhibitors of Shiga toxin in Vero cells; Vero cells, Shiga toxin protein synthesis inhibition reporter; inhibition, % at 38.7 µM; actives 9.2% (n = 290,000); AID 2315; in the data active means inhibition mostly above about 28%, no sharp cut-off; inactive means mostly below about 43%
Vaccinia Venus = vaccinia inhibition (Venus reporter); Potency, µM (titrated, usually from 36.5 µM), actives largely listed as inhibitors; Vaccinia virus Venus reporter expression, fluorescence; actives 0.46% (n = 330,000); calls by dose curve; tested in A549 cells; further: nearly all actives have a fitted effect of over 30% in size
VACV mCherry inh = inhibitors of vaccinia virus infection (mCherry reporter signal). actives 0.63% (n = 310,000). Vaccinia virus mCherry reporter infection, fluorescence. Potency, µM (top dose mostly 36.5 µM), actives largely listed as inhibitors. AID 720579; calls by dose curve; tested in A549 cells; further: nearly all actives have a fitted effect of over 35% in size
Marburg entry inh = blocks Marburg virus binding to or entry into cells. AID 540276. Marburg virus pseudotyped entry inhibition, cell reporter. Potency, µM (doses to about 37.8 µM), most hits filed as inhibitors. actives 1.8% (n = 300,000); calls by dose curve; tested in HEK293 cells
Lassa entry inh = Lassa virus entry inhibition. actives 1.2% (n = 300,000). Potency, µM (doses to about 37.9 µM), hits mostly inhibitors. Lassa virus pseudotype entry inhibition, cell reporter; calls by dose curve; tested in HEK293 cells; further: nearly all actives have a fitted effect of over 50% in size
CHX counter = affects cycloheximide protein synthesis inhibition readout, counter-screen; cell reporter, cycloheximide protein synthesis inhibition counterscreen; max response, %; actives 12% (n = 300,000); in the data active means max response mostly above about 13%, no sharp cut-off; inactive means mostly below about 14%; further: read at 38.3 µM for the half of the compounds with a filed dose
Of the large screens only hits and unclear results are named; the others gave an inactive call. Only a selection was taken, and hits are over-represented in it overall.

COc1ccc(-c2nc(NC(=O)c3cc(C(C)(C)C)nn3C)sc2C)cc1	Marburg entry inh 9.2µM, Lassa entry inh inconclusive (no result: Vaccinia Venus, VACV mCherry inh)
Nc1cccc(Nc2ncnc3ccccc23)c1	none (no result: Shiga inhibitor, Vaccinia Venus, VACV mCherry inh, Marburg entry inh, Lassa entry inh)
CCN(C(=O)C(C)N1C(=O)/C(=C/c2cccs2)SC1=S)C1CCS(=O)(=O)C1 (stereo unspecified)	none (no result: Vaccinia Venus, VACV mCherry inh, Marburg entry inh, Lassa entry inh)
CCC(=O)N1CCc2cc(Br)cc(S(=O)(=O)N3CCC(C(=O)NC(C)C)CC3)c21	none
CCOCCCNC(=O)CN1C(=O)/C(=C/c2ccccc2)Sc2ccccc21	none
N#CC(=C1CCCC1)c1nc(-c2ccccc2O)cs1	Shiga inhibitor 105.5, Marburg entry inh inconclusive, Lassa entry inh 10µM, CHX counter 53.9 (no result: VACV mCherry inh)
CC(C)C(NC(=O)c1ccccn1)c1nnc2n1CCN(Cc1ccc3ccccc3c1)CC2 (stereo unspecified)	none (no result: Shiga inhibitor, Marburg entry inh, Lassa entry inh, CHX counter)
O=C(Nc1ccc(N2CCOCC2)c(Cl)c1)c1c(F)c(F)c(F)c(F)c1F	none
CCc1cccc2c(C(=O)COC(=O)c3ccc(O)cc3)c[nH]c12	Shiga inhibitor 53, Lassa entry inh inconclusive, CHX counter 37
COc1ccc(C(=O)COC(=O)CCC(=O)Nc2ccc(C(C)=O)cc2)cc1	Shiga inhibitor 47, CHX counter 40
O=C(OCC(=O)N1CCN(C(=O)c2ccco2)CC1)c1ccccc1O	Shiga inhibitor 32
Cc1ccc(C(=O)c2coc3ccc(O)cc23)cc1	Shiga inhibitor 41, CHX counter 34 (no result: Vaccinia Venus, VACV mCherry inh, Marburg entry inh, Lassa entry inh)
CC(=O)c1cccc(NC(=O)N2CCc3ccccc3C2)c1	Shiga inhibitor 100, Marburg entry inh inconclusive, CHX counter 25 (no result: Vaccinia Venus, VACV mCherry inh)
C=CCc1c(C)nc(-c2ccccc2)nc1N/N=C(\C)c1ccccc1	CHX counter 12.0
COc1cccc(CN2CCOc3ccc(C(O)c4cccnc4)cc3C2)c1 (stereo unspecified)	none (no result: Shiga inhibitor, Marburg entry inh, Lassa entry inh, CHX counter)
O=C(COC(=O)c1ccco1)Nc1ccc2c(c1)OCO2	Shiga inhibitor 53, CHX counter 25
Cc1ccc(-c2nc(-c3ccccc3)no2)c(Cl)c1	none (no result: Marburg entry inh, Lassa entry inh)
CCOc1ccc(CCNC(=O)C2CCCN(c3ncnc4c3nc3n4CCCCC3)C2)cc1 (stereo unspecified)	Marburg entry inh inconclusive
S=c1[nH]nc(-c2ccc(Cl)cc2Cl)n1-c1ccccc1	CHX counter 40 (no result: Shiga inhibitor, Vaccinia Venus, VACV mCherry inh, Marburg entry inh, Lassa entry inh)
Cc1ccc(CN2CCc3nnc(C(NC(=O)c4ccoc4)C(C)C)n3CC2)cc1C (stereo unspecified)	none (no result: Shiga inhibitor, Marburg entry inh, Lassa entry inh, CHX counter)
COc1ccc(/C=C/C(=O)Oc2cccc(/C=N/NC(=O)Cc3ccc(Br)cc3)c2)cc1	Shiga inhibitor 89, CHX counter 49 (no result: Vaccinia Venus, VACV mCherry inh, Marburg entry inh, Lassa entry inh)
O=C(CSc1ccccc1Cl)N1CCOCC1	none (no result: Vaccinia Venus, VACV mCherry inh, Marburg entry inh, Lassa entry inh)
Cc1ccc(S(=O)(=O)C(CNC(=O)COc2ccc(Cl)cc2)c2ccco2)cc1 (stereo unspecified)	none (no result: Shiga inhibitor, Marburg entry inh, CHX counter)
Nc1ccc2nn(-c3ccccc3)nc2c1	Shiga inhibitor 97, VACV mCherry inh inconclusive, CHX counter 53
CCC(=O)NCCc1nc2cc(NC(=O)c3ccccc3OC)ccc2n1C	CHX counter 43.3
CN1CCN(C(=O)CCCN2C(=O)/C(=C/c3cccc(Br)c3)SC2=S)CC1	Marburg entry inh 10µM, Lassa entry inh inconclusive
CN(C)CCN(C(=O)c1ccc2ccccc2c1)c1nc2cc3c(cc2s1)OCCO3	Shiga inhibitor 81.9, VACV mCherry inh inconclusive, Marburg entry inh inconclusive, CHX counter 39.1
O=C(Nc1cccc(Cl)c1)Nc1ccc2c(c1)OCO2	Shiga inhibitor 72.5, Marburg entry inh inconclusive, Lassa entry inh inconclusive, CHX counter 47.5 (no result: Vaccinia Venus, VACV mCherry inh)
C/C(=N\Nc1ccc(Cl)c(C(=O)O)c1)c1ccc(N2CCOCC2)cc1	Shiga inhibitor 156, CHX counter 118
CCCn1nnc(NC(=O)c2ccc(OCC)c(Cl)c2)n1	CHX counter 20
CCC(C)Nc1nc(-c2ccc3c(c2)NC(=O)CO3)cs1 (stereo unspecified)	Shiga inhibitor 50 (no result: VACV mCherry inh)
O=C(CN1C(=O)COc2ccccc21)NCCc1ccc(Cl)cc1	none (no result: Shiga inhibitor, Marburg entry inh, CHX counter)
Cc1ccc2c(c1)c1nc3ccccc3nc1n2CCN1CCOCC1	Lassa entry inh inconclusive, CHX counter 11
O=C(COCc1cc(-c2ccc3c(c2)OCO3)on1)Nc1cc(C(F)(F)F)ccc1Cl	none (no result: Shiga inhibitor, Marburg entry inh, CHX counter)
COc1ccccc1Nc1nc(-c2ccc3c(c2)NC(=O)CO3)cs1	CHX counter 20 (no result: Vaccinia Venus, VACV mCherry inh, Marburg entry inh, Lassa entry inh)
S=C(NCCc1ccccc1)NCc1cccc(Cl)c1	Shiga inhibitor 23.2, Marburg entry inh inconclusive
COc1cc(CCN2C(=O)NC(c3cccc(C(F)(F)F)c3)C(C(C)=O)=C2C)cc(OC)c1OC (stereo unspecified)	none (no result: Shiga inhibitor, Vaccinia Venus, VACV mCherry inh, CHX counter)
CC(Sc1nnc2c(n1)[nH]c1ccccc12)C(=O)NC1CCCCC1 (stereo unspecified)	Marburg entry inh 4.5µM, Lassa entry inh inconclusive
CN1CCN(/N=C/c2ccc(-c3ccccc3)cc2)CC1	Shiga inhibitor 63, VACV mCherry inh inconclusive, Marburg entry inh inconclusive, Lassa entry inh inconclusive, CHX counter 49
Cc1cc(C)c2nc(NC(=O)c3ccc(S(=O)(=O)N4CCC(C)CC4)cc3)sc2c1	none (no result: Shiga inhibitor, Marburg entry inh, CHX counter)
CCCOC(=O)c1c(NC(=O)C2c3ccccc3Oc3ccccc32)sc2c1CCCC2	Marburg entry inh inconclusive (no result: Shiga inhibitor, CHX counter)
C=C(C)C(=O)OCCO	none (no result: Vaccinia Venus, VACV mCherry inh, Marburg entry inh, Lassa entry inh)
N#CC(c1cccc(Cl)c1)c1ccc2c(C(F)(F)F)cc(C(F)(F)F)nc2n1 (stereo unspecified)	Vaccinia Venus 2.24µM, Marburg entry inh inconclusive, Lassa entry inh 2.24µM (no result: VACV mCherry inh)
CCCCCCC(=O)OC1CC(C)(C)NC(C)(C)C1	Marburg entry inh inconclusive, Lassa entry inh inconclusive (no result: Vaccinia Venus, VACV mCherry inh)
Cc1c(/C(O)=C2\C(=O)C(=O)N(CCN(C)C)C2c2ccccc2)cnn1-c1ccccc1 (stereo unspecified)	Shiga inhibitor 111, CHX counter 50
COc1ccc(C)c2sc(N(CCCN(C)C)C(=O)c3ccc4c(c3)OCCO4)nc12	Vaccinia Venus inconclusive, Marburg entry inh inconclusive, Lassa entry inh 10µM (no result: Shiga inhibitor, CHX counter)
COc1ccc(/C(C)=N/N2C(=O)c3ccccc3NC2c2ccc(O)c(OC)c2)cc1 (stereo unspecified)	Shiga inhibitor 32.8, CHX counter 13.8 (no result: Marburg entry inh, Lassa entry inh)
CCN(C(=O)c1cc(S(=O)(=O)N2CCc3ccccc32)cn1C)c1cccc(C)c1	Lassa entry inh inconclusive (no result: Shiga inhibitor, Marburg entry inh, CHX counter)
CCOC(=O)N1CCN(C(=O)c2cc(S(=O)(=O)N3CCc4ccccc43)ccc2OC)CC1	Lassa entry inh 1.8µM (no result: Shiga inhibitor, CHX counter)
c1ccc(CNC2=NCCS2)cc1	none (no result: VACV mCherry inh)
Cc1ccsc1C(=O)Nc1nnc(-c2ccco2)o1	CHX counter 18 (no result: Vaccinia Venus, VACV mCherry inh)
C#CC(C)(C)NC(=O)c1ccccc1OC	Lassa entry inh inconclusive
O=C(Nc1cccc(-c2cccc(Cl)c2)c1)C1CCN(Cc2ccccn2)CC1	VACV mCherry inh inconclusive, Marburg entry inh inconclusive, Lassa entry inh 10µM
CCN(Cc1ccccc1)C(=O)C1CCN(S(=O)(=O)c2c(C)noc2/C=C/c2ccc(C)cc2)CC1	none (no result: Shiga inhibitor, Marburg entry inh, CHX counter)
O=C(Nc1ccccc1C(F)(F)F)c1ccc(F)c(S(=O)(=O)N2CCc3ccccc3C2)c1	none (no result: Shiga inhibitor, Marburg entry inh, CHX counter)
CCOC(=O)C1CCCN(Cc2ccc(OCc3ccccc3)cc2)C1 (stereo unspecified)	Shiga inhibitor 99, CHX counter 44 (no result: Vaccinia Venus, VACV mCherry inh, Marburg entry inh, Lassa entry inh)
